This is an account of results in ChEMBL document CHEMBL3988442, “University of Dundee, Small-Polar-MMV Screening Library” (2021).

SMILES strings stand for the structures.

In the assay the target is AMP-activated protein kinase, AMPK (Homo sapiens) (UniProt P54646+O43741+P54619+Q9UGJ0+Q9Y478+Q13131+Q9UGI9). As to the kind of experiment: AMP-dependent Kinase enzyme assay. An in vitro enzyme assay that detects ADP turnover that is directly proportional to AMPK activity. This uses naive AMPK that is activated during the assay with MK-8722. The assay is classed as functional. Also noted: scale not given: direction of the effect not stated beside the values. Conditions: 30 µM.
For `CNS(=O)(=O)CC(=O)N(C1CCCC1)C1CC1`, the Percent Effect was -3.58%.
For the molecule `COC(=O)CSCc1noc(-c2ccc(C)cc2)n1`, the Percent Effect was -5.29%.
As to `CC(C)c1noc(C(C)N2CCC(c3nc4ccccc4[nH]3)CC2)n1` (centres undefined), the Percent Effect was 0.872%.
In the case of `O=C(CCOc1ccccc1F)N1CCOCC1` it was -12.5%; in that of `OC[C@@H]1CCCN1Cc1cn(C2CCN(C3CCCC3)CC2)nn1`, -1.95%; in that of `COCc1cccc(NCc2cccnc2)c1`, 0.23%.
For `CC(C)c1nc(C2CCCN2CCNS(C)(=O)=O)no1` (centres undefined), the Percent Effect stood at 9.75%.
Take `CCCC(=O)NCCc1cc(NC)nc(-c2ccccn2)n1`: the Percent Effect was -2.74%.
Then `COc1ccccc1C(C)(C)NC(=O)c1ccc(F)c(NC(C)=O)c1`, with -4.2%; and `CC(C)N1CCC(CC(=O)NCc2cc(O)ncn2)CC1`, with -3.46%; and `CC(C)c1nc(C2CCCN2CCOCC2CC2)no1` (centres undefined), with 7.32%.
For `COc1cccc(CC2CCCN2Cc2nccn2C)c1` (centres undefined), the Percent Effect is -2.19%.
Then `COc1c(F)cc(-c2cccc3c2OC(CN)C3)cc1F` (centres undefined), with -4.2%; and `COCCNc1ccc(CC2CCCN(C3CCCC3)C2)nn1` (centres undefined), with 4.32%.
Then `C/C(Cl)=C/CNC(=O)[C@H]1CC[C@]2(CC1)CN(C)C(=O)c1ccccc1O2`, with 7.27%; and `CCn1cnnc1CNC(=O)N1CCOC(c2ccccc2Cl)C1` (centres undefined), with 0.771%; and `Cc1noc(C)c1CC(=O)N1CCCC(Cn2ccnc2C)C1` (centres undefined), with -4.07%.
With `CCNC(=O)C1CCN(Cc2ccc(C(=O)Nc3nnc(C)s3)cc2)C1` (centres undefined), the Percent Effect is -2.87%.
In the case of `Cc1cncc(C2CCN(Cc3cnc(C)nc3)CC2)n1` it was 9.99%.
